Laboratory results as given in PubChem BioAssay AID951 (NMMLSC, 2007).
Among all 190,000 compounds or so, about 140 (0.074%) were called active. No stated cut-off is given here; in the data, active means inhibition above about 40%. For the sample, actives were picked, then their nearest neighbours and some compounds at random.

Biological target: Bcl-2-like protein 10 (Homo sapiens) (UniProt Q9HD36)
Test: inhibitors of Bim-Bcl-B binding, primary screen, biochemical, multiplexed, human Bcl-2 family (AID 951);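 further: 0% = tracer peptide without compound and 100% = reference inhibitor peptide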
Conditions: bead-based flow cytometry, Bim peptide-Bcl-B binding; at 10 µM; stronger effect = higher value

Chain of Bcl-2-like protein 10 (Homo sapiens) (Q9HD36 whole entry, looked up): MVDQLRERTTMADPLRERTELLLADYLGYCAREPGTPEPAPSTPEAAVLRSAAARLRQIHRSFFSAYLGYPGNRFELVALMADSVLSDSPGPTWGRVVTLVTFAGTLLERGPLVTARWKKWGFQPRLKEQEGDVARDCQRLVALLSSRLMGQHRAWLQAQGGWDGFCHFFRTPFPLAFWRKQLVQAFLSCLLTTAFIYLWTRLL

| Compound | inhibition |
| --- | --- |
| CC(C)NC(=O)c1ccc(Cl)cc1Cl | -2% (inactive) |
| Cc1nc(CC(=O)NNS(=O)(=O)c2ccc(F)c(Cl)c2)cs1 | 1% (inactive) |
| O=C(COC(=O)Cc1ccc(Br)cc1)Nc1c(F)c(F)c(F)c(F)c1F | -7% (inactive) |
| CN1CCN(C(=O)CCc2ncc(C(F)(F)F)cc2Cl)CC1 | -8% (inactive) |
| CCOC(=O)C1(C)NC(c2ccco2)C2C(=O)N(c3ccccc3)C(=O)C21 (configuration not stated) | -1% (inactive) |
| CCc1nccn1S(=O)(=O)c1cccc([N+](=O)[O-])c1 | -2% (inactive) |
| O=C(Nn1cnc2ccccc2c1=O)c1ccc([N+](=O)[O-])cc1Cl | 0% (inactive) |
| O=C(NNC(=S)NCCCN1CCOCC1)c1ccncc1 | -2% (inactive) |
| O=[N+]([O-])c1cccc(/C([O-])=C(/C(=S)Nc2ccccc2F)[n+]2ccccc2)c1 | -16% (inactive) |
| c1ccc2c(c1)CSc1sccc1C2=C1CCNCC1 | -4% (inactive) |
| CCN(CC)S(=O)(=O)c1ccc(N2CCCC2)c(NS(=O)(=O)c2cccs2)c1 | -5% (inactive) |
| O=C1N(c2ccc(Cl)cc2)C(c2ccc(Cl)cc2)N2CCCN12 (configuration not stated) | -11% (inactive) |
| O=C(NNC(=O)c1ccc(Cl)cc1Cl)c1cccs1 | -1% (inactive) |
| Cc1nc2ccccc2n1CC(=O)N/N=C/c1cccs1 | -6% (inactive) |
| CCOc1cc2[nH]c(=O)n(Cc3ccc(C(=O)NCCCN4CCCC4=O)cc3)c(=O)c2cc1OCC | -6% (inactive) |
| CCCn1nc(C(=O)Nc2ccc3nc(C)sc3c2)c2ccccc2c1=O | -7% (inactive) |
| COC(C(=O)NCc1ccccc1C)c1ccccc1 (configuration not stated) | -11% (inactive) |
| O=C(NC1CCCCC1)C1CCCN(S(=O)(=O)c2ccc(Br)s2)C1 (configuration not stated) | -6% (inactive) |
| Cc1ccc(CC2CC(=O)N(c3nc(C)cc(C)n3)C2=O)cc1 (configuration not stated) | -1% (inactive) |
| CCCC1NC(=S)NC(C)=C1C(C)=O (configuration not stated) | -2% (inactive) |
| CN(C)c1ccc(C(=S)N2CCN(C(=S)Nc3ccc(Cl)cc3)CC2)cc1 | -6% (inactive) |
| C/C(=N\NC(=O)c1cccc(N2CCCC2=O)c1)c1ccc(N)cc1 | -7% (inactive) |
| CCNC(=O)CC1C(=O)N(c2ccc(F)cc2)C(=O)N1Cc1cccs1 (configuration not stated) | -6% (inactive) |
| Cc1cc(Cl)c(S(=O)(=O)NCC2CCCO2)cc1OCC(N)=O (configuration not stated) | 80% (active) |
| Cc1ccc2nc(Nc3ncc4c(n3)CC(C)(C)CC4=O)nc(C)c2c1 | -1% (inactive) |
| Cc1ccccc1NC(=O)CSC1=NCCN1 | -6% (inactive) |
| COc1ccc(N2CCN(C(=O)CNS(=O)(=O)c3ccc(C)c(C)c3)CC2)cc1 | -2% (inactive) |
